# Screening results as filed in PubChem BioAssay.
# D1 antagonist: Antagonist of Human D 1 Dopamine Receptor: qHTS; activity change, negative = inhibition, % at 10 µM; hit rate 3.2% among 360,000; D(1A) dopamine receptor (Homo sapiens), P21728; AID 504652, 2011; HEK293 TREx D1 cells, calcium flux, dopamine EC80; hits give low values; in the data active = activity change below about -30%
# Target sequence (P21728 whole entry, looked up): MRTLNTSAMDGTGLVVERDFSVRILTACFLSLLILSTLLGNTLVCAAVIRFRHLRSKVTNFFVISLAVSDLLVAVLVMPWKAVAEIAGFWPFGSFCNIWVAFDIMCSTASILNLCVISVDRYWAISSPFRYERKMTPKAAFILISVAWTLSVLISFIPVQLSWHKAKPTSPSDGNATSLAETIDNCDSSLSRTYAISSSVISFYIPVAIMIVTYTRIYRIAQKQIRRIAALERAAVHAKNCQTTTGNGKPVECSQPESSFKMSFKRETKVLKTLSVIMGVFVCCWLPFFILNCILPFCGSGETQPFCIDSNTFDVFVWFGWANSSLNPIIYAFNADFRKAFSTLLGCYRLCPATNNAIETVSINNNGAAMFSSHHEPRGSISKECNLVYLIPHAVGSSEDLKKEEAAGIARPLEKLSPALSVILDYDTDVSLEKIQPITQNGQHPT
#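 Using tetracycline-induced force-coupled D1 Hek293 cells and a calcium dye, signals were followed for 180 s after compound, then for 180 s after EC80 dopamine, to detect inhibitors.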
# TRHR agonist: qHTS for Small Molecule Agonists and Allosteric Enhancers of Human TRH Receptor: Primary Screen for Agonists | activation, % at 2 µM | hit rate 0.18% among 360,000 | AID 493084, 2011 | TRHR cells, calcium flux fluo-8, FDSS agonist mode
#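 Agonist-mode FDSS calcium read (Ex 480/Em 530, 1 s cycles) in 1536-well TRHR cells with fluo-8 dye, after 10-cycle baseline and 23 nL compound addition; TRH at EC20 (10 nM final) added afterwards for the enhancer phase.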
# TRHR enhancer: qHTS for Small Molecule Agonists and Allosteric Enhancers of Human TRH Receptor: Primary Screen for Enhancers | Thyrotropin-releasing hormone receptor (Homo sapiens), P34981 | TRHR cells, fluo-8 calcium fluorescence, EC20 TRH enhancement | enhancement, % at 2 µM | hit rate 0.66% among 360,000 | AID 493056, 2011; in the data active = enhancement above about 30%
#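 Enhancer read-out: after compound pinning and an initial kinetic agonist-mode read, an EC20 of TRH (10 nM final) was injected and fluo-8 calcium signal (Ex 480/Em 530) followed at 1 s/cycle for 100 cycles in TRHR-expressing cells.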
# D1 ag: Allosteric Agonists of the Human D1 Dopamine Receptor: qHTS | activation, % at 2 µM | hit rate 1% among 360,000 | AID 504660, 2011 | HEK293 T-REx D1 cells, calcium flux, agonist mode
#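 Inducible HEK293 T-REx D1 cells, force-coupled to calcium signalling, were plated at 4000 cells/well with tetracycline and held overnight at 30 C. After no-wash calcium dye loading, compound-evoked calcium rise over 180 s flagged agonists.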
# USP1 inh: Inhibitors of USP1/UAF1: Primary Screen | Ubiquitin carboxyl-terminal hydrolase 1 (Homo sapiens), O94782 | Potency, µM (doses to about 57.1 µM), hits mostly inhibitors | recombinant USP1/UAF1, Ub-Rhodamine cleavage fluorescence | hit rate 0.23% among 390,000 | AID 743255, 2014; active = well fitted inhibition curve with a large enough effect; inconclusive = small, poorly fitted or top-dose-only effect; inactive = no such curve, though single readings can be large or run the other way; also: nearly all actives have a fitted effect of over 60% in size
#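 USP1/UAF1 complex at 1 nM was preincubated with compound for 15 min at room temperature, then Ub-Rho substrate (150nM final) was added. Fluorescence (480/540 nm) was read kinetically, 6 reads every 60 seconds.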
# D1 potentiator: Potentiators of Human D1 Dopamine Receptor: qHTS. HEK293 TREx D1 cells, calcium flux, dopamine EC20 potentiation. D(1A) dopamine receptor (Homo sapiens), P21728. AID 504651, 2011. hit rate 0.036% among 360,000. potentiation, % at 10 µM; in the data active = potentiation above about 30%
# Numbers stand for hits; i = inactive; ? = inconclusive; nt = no result shown. Rows were chosen to be rich in hits. Some 4.4% of all compounds tested hit in one or more screens of this group. Rule as the data show it, unless noted: active = activation above about 30%; inactive = the rest.
SMILES,D1 antagonist,TRHR agonist,TRHR enhancer,D1 ag,USP1 inh,D1 potentiator
CN=c1scc(-c2ccccc2F)n1/N=C/c1ccc[nH]1,i,i,i,i,i,i
O=C(Nc1cccc2cccnc12)OC(Cl)(Cl)Cl,i,i,i,i,nt,i
COc1ccc(OC)c(C(=O)NC(CC(N)=O)c2ccc(NCCOc3ccccc3)c([N+](=O)[O-])c2)c1 (configuration not stated),i,i,i,i,i,i
COc1ccc(CCNC(=S)Nc2cccc(C)c2C)cc1,-31,i,i,i,i,i
Cc1ccc(C)c(N2CCN(CCCNC(=O)c3ccc4nc(CCc5ccccc5)oc4c3)CC2)c1,i,i,i,i,?,i
Cc1ccc(CNC(=O)CS(=O)(=O)c2cccc3nsnc23)cc1,i,i,i,i,?,i
COc1cc(Nc2cc(C)nc3ncnn23)cc(OC)c1,i,i,i,i,i,i
CCc1ccc(NC(=O)CN2C(=O)C3CCCN3c3ccc(S(=O)(=O)N(CC)CC)cc32)cc1 (configuration not stated),i,i,i,i,i,i
N#Cc1nc(Cc2ccccc2)oc1NCc1ccccc1Cl,-36.7,i,i,i,i,i
Cc1cc(N2CCOCC2)n2ncc(-c3ccc(Cl)cc3)c2n1,-32.7,i,i,i,?,i
Cn1c(=O)c(C(=O)NNC(=O)c2ccccc2F)c(O)c2ccccc21,i,i,i,i,i,i
COc1ccc(-c2noc(C3CCCN(C(=O)c4ccccc4)C3)n2)cc1 (configuration not stated),-39,i,i,i,i,i
COc1ccc(OCC(=O)Nc2ccc(S(=O)(=O)N3CCN(C)CC3)cc2)cc1,-38.6,i,i,i,i,i
CCC(C)(C)NC(=O)C(c1ccncc1)N(Cc1cccs1)C(=O)Cn1nnc2ccccc21 (configuration not stated),i,i,i,i,i,i
CCOc1ccc2oc(C(=O)NNC(=O)c3csc(N4CCOCC4)n3)c(C)c2c1,-38,i,i,i,i,i
CCOC(=O)c1cc(CC)sc1NC(=O)CN1CCN(C(=O)c2ccco2)CC1,i,i,i,109,i,i
Cc1ccc(CNC(=O)Cn2cc(C(=O)c3ccc(Cl)cc3)c(=O)c3ccc(C)nc32)cc1,i,i,i,i,i,i
CCCSc1nnc(-c2cnn(-c3ccccc3)c2-n2cccc2)n1C,i,i,i,36,i,i
O=C(NCc1cccs1)c1cccc(N2CCCC2=O)c1,i,i,i,i,i,i
C/C(=N\Nc1cccc(C(=O)O)c1)c1ccc(Cl)s1,-59,i,i,i,i,i
Cc1ccc(CNC(=O)COCc2cc(-c3ccc4c(c3)OCO4)on2)cc1,i,i,i,i,i,i
O=c1c2[nH]c3ccccc3c2ncn1CCC1=CCCCC1,i,i,i,i,i,i
COc1ccc(C2=NN(CCC(=O)NCCc3ccccc3)C(=O)CC2)cc1,i,i,i,i,i,i
O=S(=O)(c1ccc2c(c1)OCCO2)N1CCN(S(=O)(=O)c2ccc3c(c2)OCCO3)CC1,i,i,i,i,nt,i
Cc1ccccc1OCCCCn1c(C2CC(=O)N(c3ccccc3Cl)C2)nc2ccccc21 (configuration not stated),i,i,i,32,i,i
SMILES,D1 antagonist,TRHR agonist,TRHR enhancer,D1 ag,USP1 inh,D1 potentiator
O=C(Cn1cc(S(=O)(=O)Cc2ccccc2F)c2ccccc21)NCc1ccccc1,i,i,i,i,i,i
CCOC(=O)CN=C1CC(C)(C)CC2=C1Sc1ncnc(N(C)C)c1N2,-42,i,i,i,i,i
COc1cccc(NC(=O)CCC(=O)Nc2cccc(OC)c2)c1,-31,i,i,i,i,i
COc1cccc(Cn2ncc3c4sc(C)cc4n(C)c3c2=O)c1,i,i,i,i,nt,i
Cc1ccc(S(=O)(=O)NCCc2nnc3ccc(SCC(=O)Nc4ccc(OC(F)(F)F)cc4)nn23)cc1,i,i,i,i,i,i
Cc1cccc(NC(=S)NCCc2ccccc2)c1C,i,i,i,i,i,i
CCNC(=O)CCSc1nnc(-c2ccc(O)cc2)o1,i,i,i,i,i,i
COc1ccc(C(=O)NC2CC3CCCC(C2)N3Cc2ccccc2)cc1OC (configuration not stated),-33,i,i,i,i,i
S=C(Nc1ccccc1Cl)N1CCN(c2ccccn2)CC1,-32,i,i,i,i,i
O=C1S/C(=C\c2ccc(Cl)cc2)C(=O)N1CCn1cnnn1,i,i,i,i,i,i
COc1ccccc1C(=O)N1N=C(c2ccc(NS(C)(=O)=O)cc2)CC1c1cccs1 (configuration not stated),i,i,34,i,i,i
COc1ccc(N(C(=O)c2ccco2)S(=O)(=O)c2cc(OC)ccc2OC)cc1,-35,i,i,i,i,i
COc1ccccc1NS(=O)(=O)c1cc(NC(=O)C(C)(C)C)ccc1N1CCOCC1,i,i,i,i,i,i
COc1ccc(-n2c(C)nc(N)c2C(=O)c2ccccc2)cc1,i,i,i,i,i,i
Cc1ccccc1NC(=O)CCn1cnc2onc(-c3ccc(F)cc3)c2c1=O,-45,i,i,i,i,i
Cc1c(NC(=O)C(C)Sc2ncnc3ccccc23)c(=O)n(-c2ccccc2)n1C (configuration not stated),i,i,i,i,i,i
CC(C)c1ccc(S(=O)(=O)c2nnn3c2nc(N2CCOCC2)c2sccc23)cc1,i,i,i,i,i,i
CC(=O)c1sc2nc(-c3cccs3)cc(C(F)(F)F)c2c1N,i,41,i,180,i,i
Cc1cc2c(n1-c1ccc(C(=O)NCc3ccc(OC(C)C)cc3)cc1)CCCC2,i,i,i,i,i,i
CCOc1ccc(NC(=O)Nc2nc(SCC)ns2)cc1,-40.6,i,i,i,i,i
Cn1nnnc1SCC(=O)N1CCN(C(=O)c2ccco2)CC1,-38,i,i,i,i,i
